Data published in paper PMC4336329 (PLoS ONE, 2015).
Screen size: about 310,000 compounds; about 14,000 (4.5%) showed an effect of 50% or more. Effects have a minus sign here. This excerpt belongs to a sample that is enriched for strong results.

Molecular target: human ether-à-go-go-related gene (hERG) potassium channel (human, UniProt Q12809)
Experiment: primary screen, population patch clamp on CHO cells stably expressing hERG; higher = less effect of the substance
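Also: peak tail current of the secondary pulse compared with the same well before compound.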

Sequence of human ether-à-go-go-related gene (hERG) potassium channel (Q12809 whole entry, looked up): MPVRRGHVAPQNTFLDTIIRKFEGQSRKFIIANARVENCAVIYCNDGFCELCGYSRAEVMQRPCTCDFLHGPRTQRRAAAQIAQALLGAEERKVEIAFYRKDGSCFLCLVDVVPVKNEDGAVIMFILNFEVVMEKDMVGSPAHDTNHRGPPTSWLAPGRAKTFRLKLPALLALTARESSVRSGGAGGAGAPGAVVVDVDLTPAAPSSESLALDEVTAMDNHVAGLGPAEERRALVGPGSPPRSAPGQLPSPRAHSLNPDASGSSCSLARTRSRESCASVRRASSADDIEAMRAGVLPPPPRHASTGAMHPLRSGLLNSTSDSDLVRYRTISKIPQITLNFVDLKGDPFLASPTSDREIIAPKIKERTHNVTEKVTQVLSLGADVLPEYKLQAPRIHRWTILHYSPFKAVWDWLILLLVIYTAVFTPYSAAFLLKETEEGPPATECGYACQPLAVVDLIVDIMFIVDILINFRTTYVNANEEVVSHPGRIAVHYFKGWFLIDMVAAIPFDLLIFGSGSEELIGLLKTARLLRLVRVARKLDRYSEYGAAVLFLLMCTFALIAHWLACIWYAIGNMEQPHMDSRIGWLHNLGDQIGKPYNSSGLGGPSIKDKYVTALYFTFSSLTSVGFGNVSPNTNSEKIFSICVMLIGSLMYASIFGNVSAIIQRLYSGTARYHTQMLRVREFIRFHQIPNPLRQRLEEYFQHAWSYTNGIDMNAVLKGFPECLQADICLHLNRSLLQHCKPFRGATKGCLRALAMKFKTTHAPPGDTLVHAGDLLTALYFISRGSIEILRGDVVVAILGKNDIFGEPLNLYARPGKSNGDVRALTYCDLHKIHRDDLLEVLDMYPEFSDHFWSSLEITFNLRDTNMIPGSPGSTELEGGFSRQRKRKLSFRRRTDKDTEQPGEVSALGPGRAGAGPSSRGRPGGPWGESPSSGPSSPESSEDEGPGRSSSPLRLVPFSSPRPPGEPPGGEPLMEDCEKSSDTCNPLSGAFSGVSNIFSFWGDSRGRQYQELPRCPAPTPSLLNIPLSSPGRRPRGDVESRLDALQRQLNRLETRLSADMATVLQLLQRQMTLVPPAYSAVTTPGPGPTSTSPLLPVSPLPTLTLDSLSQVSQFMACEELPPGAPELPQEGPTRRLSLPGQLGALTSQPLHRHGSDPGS

Compound	hERG current change (%, negative = inhibition) at 10uM [%]
Cc1ccc2[nH]c(=O)c(CN(CCCN3CCOCC3)C(=O)NC3CCCCC3)cc2c1	-25.7
O=C(CNC(=O)c1ccc(Oc2ccccc2)cc1)OC1CCCCC1=O (stereo not shown)	-72.2
COc1ccc(NC(=O)CSc2nc(SC)ns2)c(OC)c1	2.53
COc1ccc(F)cc1CN1CCN(CC(=O)Nc2ccccc2C(=O)NC2CC2)CC1	-87.6
CC1CCN(C(c2cc3cc4c(cc3[nH]c2=O)OCO4)c2nnnn2CC2CCCO2)CC1 (stereo not shown)	-3.99
CCOC(=O)C1(CCOc2ccccc2)CCN(Cc2cccc(OCCO)c2)CC1	-83.4
CC(C)C(=O)N1CCC(n2nccc2NC(=O)CCc2ccccc2)CC1	18.7
Cc1cccnc1NCC(O)COc1ccccc1 (stereo not shown)	-37.5
COc1ccccc1Nc1nc(N)nc(CCl)n1	3.4
O=C(c1ccc2c3c(cccc13)CC2)C1CCCN(C(=O)c2cccnc2)C1 (stereo not shown)	-19.4
C=CCn1c(O)c(C(CC)=Nc2ccc3c(c2)CCC3)c(=O)[nH]c1=O	1.65
Cc1ccc(-c2nc3ccccc3o2)cc1NC(=O)Cc1cccs1	18.7
CCCNc1nc2c(c(=O)[nH]c(=O)n2C)n1CCC(C)C	-0.274
O=C(COc1cccc2c1CCN(Cc1ccccc1F)C2=O)N1CCCCC1	-43.4
COc1ccc(S(=O)(=O)N2CCCCCC2)cc1C(=O)NCCc1ccccc1	-65.5
Cc1ccc(OCC(=O)N2CCN(C(=O)c3ccc([N+](=O)[O-])cc3)CC2)cc1	-83.4
CN1C(C(=O)NCc2ccco2)CC2Cn3c(nc4cc(Cl)c(Cl)cc43)C21 (stereo not shown)	-43.2
COc1ccc(C2Nc3ccccc3C(=O)N2Cc2ccccc2)cc1CN1CCOCC1 (stereo not shown)	-63.5
CS(=O)(=O)c1ccccc1-c1nnc(NC(=O)COc2ccc(Cl)cc2)o1	-6.82
O=C(Cc1ccc(F)cc1)N1CCN=C1SCc1ccc([N+](=O)[O-])cc1	-47.3
CCO[C@@H]1OC(C(=O)NCc2nc3ccccc3[nH]2)=C[C@H](c2cn(C(C)=O)c3ccccc23)[C@H]1CCCO	-67.2
COC(=O)C1=CN(CC2CCCO2)C=C(C(=O)OC)C1c1ccccc1C(F)(F)F (stereo not shown)	8.49

Compound	hERG current change (%, negative = inhibition) at 10uM [%]
C=CCn1c(O)c(C(C)=NCC2CCCO2)c(=O)[nH]c1=O (stereo not shown)	-6.3
COc1ccc(NC(=O)CSc2c(C)n[nH]c2C)cc1	-7.52
COc1ccc2nc(/C=N/NC(=O)[C@H](CCSC)NC(=O)OC(C)(C)C)ccc2c1	-59.7
CC(C)N(Cc1nccn1C)C(=O)c1cc(COc2ccc(-n3cncn3)cc2)on1	-51.5
CC(=O)OC1CC2(C)C(=O)CCC2C2CCc3cc(O)ccc3C12 (stereo not shown)	1.59
COc1ccc(Cn2c(=O)c3[nH]cnc3n(-c3ccccc3C)c2=O)cc1	7.7
Fc1ccc(CN2CCN(c3ncnc4scc(-c5ccccc5)c34)CC2)cc1	-39.9
O=C(N1CCN(c2ccc(F)cc2)CC1)C1(c2cccs2)CCOCC1	-33
CCN(CC)S(=O)(=O)c1cccc(N=Nc2sc(N)nc2C)c1	-12.8
C/C=C(\C)C(=O)OC1C(C)=C2C(C1OC(=O)CCCCC)C(C)(OC(C)=O)CC(OC(=O)CCC)C1(O)C2OC(=O)C1(C)O (stereo not shown)	-6.49
COc1ccccc1CNC(=O)c1oc2ccc(S(=O)(=O)N3CCCC3)cc2c1C	-4.46
Cc1cc2oc(=O)cc(CN3CCC(C)CC3)c2c(C)c1Cl	-2.84
O=C(c1ccc([N+](=O)[O-])cc1)N1CCN(C(=O)C2CCCCC2)CC1	-28.5
COC(=O)c1cn(-c2ccccc2)nc1-c1cccnc1	-28.5
O=C(c1cc(C2CC2)on1)N1CCN(c2ccccc2)CC1	-14.1
O=C(NCCC1=CCCCC1)c1cc(COc2ccc(F)cc2Cl)on1	10.4
CN(C)CCNC(=O)c1ccccc1-c1ccccc1	-1.88
CCOC(=O)c1sc(NC(=O)CCN2CCOCC2)c(C(=O)OCC)c1C	-2.58
CN(Cc1nc(-c2cccs2)no1)CC1(N2CCOCC2)CCCCC1	-24.2
Cc1ccc(/C=C(\NC(=O)c2ccc(C)cc2)C(=O)NCCCn2ccnc2)cc1	-84.9
O=C(COC(=O)c1cc(-c2ccco2)nc2ccccc12)NCc1ccccc1	-11.3
Cc1cccc(C(=O)N=c2c(C#N)cc3c(=O)n4cccc(C)c4nc3n2Cc2ccco2)c1	-65

Compound	hERG current change (%, negative = inhibition) at 10uM [%]
CN(CC(=O)N1CCCCCC1)S(=O)(=O)c1ccc(Br)s1	-9.92
Clc1ccc(CN2CCC(Cc3ccccc3)CC2)cc1	-40.9
COc1ccc(C(C)(C)C)cc1NC(=S)NCCN1CCOCC1	1.38
CCn1c(=O)n(CC(=O)NCc2ccccc2OC)c(=O)c2ccccc21	8.2
COc1ccc([C@@H]2Sc3cc(OC)ccc3N(CCN(C(C)C)C(C)C)C(=O)[C@H]2OC(C)=O)cc1.Cl	-75
O=C(COC(=O)CNC(=O)c1sc2ccccc2c1Cl)Nc1cc(Cl)cc(Cl)c1	-54.7
CC1=C(c2ccccc2)[N+](=O)C2(CCCC2)N1[O-]	10.3
O=C(CSc1nc2c(sc3ccccc32)c(=O)n1CCCN1CCOCC1)NC1CCCC1	-64.7
COc1ccc2c(c1)CC/C(=C/c1cc(OC)c(OC)c(OC)c1)C2=O	-1.54
COc1ccc(Nc2nc(N)c(C(=O)c3ccc(OC)cc3)s2)cc1	-52.7
COc1cc(CN2CCC(n3nccc3NC(=O)C3CC3)CC2)cc(OC)c1	-66.3
Cc1ccc(OCCC(=O)NNC(=O)c2nn(C)c(=O)c3ccccc23)cc1	-33.1
O=C(NCc1ccncc1)c1cccc(S(=O)(=O)Nc2ccc(SC(F)F)cc2)c1	-3.21
COc1ccc(Cn2nnc3c(=O)[nH]c(C(=O)NCCc4ccc(F)cc4)nc32)cc1OC	7.28
O=C(CCN1C(=O)COc2ccccc21)N1CCCCC1	-6.49
COc1ccccc1CNC(=O)c1ccc(N(C)S(=O)(=O)c2ccc(C)cc2)cc1	17.5
CCNC(=O)NC(=O)C(C)Oc1ccc(C(=O)OC)cc1 (stereo not shown)	3.92
CCOc1ccc(/C=C2/Sc3ccc(C(=O)N4CCOCC4)cc3N(C)C2=O)cc1OC	-18.5
O=C(N/N=C/c1ccco1)c1cc([N+](=O)[O-])cc([N+](=O)[O-])c1	6.85
Cc1ccc(C(=O)Nc2ccc(CN3CCCCC3)cc2)c(C)c1	-35.2
CC(C)(C)c1ccc(S(=O)(=O)n2c(CN3CCOCC3)nc3ccccc32)cc1	3.73
COc1ccc(CCNC(=O)Cn2nnc(-c3cccs3)n2)cc1OC	-7.76

Compound	hERG current change (%, negative = inhibition) at 10uM [%]
CCn1cc(C(=O)NCC2CCCO2)c2cc(OC)c(OC)cc2c1=O (stereo not shown)	19.4
Cc1ccc(S(=O)(=O)N2CCN(CC(=O)N/N=C\c3cccnc3)CC2)cc1	0.297
O=C1OC(c2ccc(Br)cc2)=N/C1=C\c1ccco1	26.3
CCN1C(=O)c2cccc3c(S(=O)(=O)N4CCCC4C(=O)O)ccc1c23 (stereo not shown)	13
C#CCNC(=O)C1=C[C@H](c2ccc(C(F)(F)F)cc2)C[C@H](OCCCCO)O1	-6.12
O=C(NCc1ccco1)c1ccc(Cl)c(S(=O)(=O)N2CCCC2)c1	-9.61
CC(C)Sc1nc(N)c2c3c(sc2n1)CN(C)CC3	-34
CCN(CC)S(=O)(=O)c1ccc(Cl)c(NC(=O)COc2ccc3c(C)cc(=O)oc3c2)c1	7.69
COCCCNC(=O)CN1CCN(Cc2ccc(Cl)cc2)C1=O	1.74
CC1CCCCN1CC(=O)NC(c1ccccc1)c1ccccc1.O=C(O)C(=O)O (stereo not shown)	-65.8
O=C(c1ccccc1F)N1CCN(c2ccc([N+](=O)[O-])c(NCC3CCCO3)c2)CC1 (stereo not shown)	-80.8
Cc1ccccc1NC(=O)c1oc(=O)c2ccccc2c1-c1ccccc1	-1.57
CCn1c(C(=O)N2CCC(C(=O)NCc3ccc(OC)cc3)CC2)cc2sccc21	-41.9
CC(=O)c1cc(F)c(N2CCN(C(=O)COc3ccc(F)cc3)CC2)cc1C	-76.3
Cc1ccc(C(C)C)c(Oc2nnnn2-c2ccccc2)c1	14.2
O=C(CN1C(=O)COc2ccccc21)c1cccc(Cl)c1	-14.4
Cc1ccc2c(c1)CC1(CN2C)C(=O)NC(=O)N(CCc2ccccc2)C1=O (stereo not shown)	-15.2
Cc1ncoc1C(=O)N1CCCC(C(=O)c2ccc3c4c(cccc24)CC3)C1 (stereo not shown)	-15.5
CC1=C(c2ccc(F)cc2)[N+](=O)C(C)(C)N1[O-]	17.7
